The source made the active and inactive calls.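 How the source made its calls: active means compounds whose cell count with miR-34 switched on is under 0.7 times the count with it off; inactive means the rest.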

This test can be described thus: sensitizers of A549 cells to miR-34 induction, primary screen, imaging, A549 dox-inducible miR-34, nuclei and caspase counts (AID 1347080). Further: test concentration not given here. The following applies: A549 miR-34 inducible, Hoechst nuclei count, 48 h.
Where [1] appears, read: stronger effect = lower value, cell number ratio, induced over uninduced.
Where [2] appears, read: measured here: relative caspase fold change +Dox/-Dox.
The mark [3] stands for this setting: measured here: total cells with miR-34 induction, stronger effect = lower value.
[4] abbreviates: measured here: total cells without miR-34 induction.

As for `CCCCC[C@H](O)/C=C/[C@H]1C(=O)C[C@H](O)[C@@H]1C/C=C\CCCC(=O)NCCO`, the fold change was 1.05 (inactive) under setting [1] and 1.15 under setting [2]. Besides, the cell count reads like this: under setting [3], 6200; under setting [4], 5900.

As to `O=C(CCCCc1ccccc1)C(F)(F)C(F)(F)F`, the fold change is, setting by setting: under setting [1], 0.952 (inactive); under setting [2], 1.77. Moreover, the cell count under setting [3] amounted to 5980 and the cell count under setting [4] turned out to be 6280.

With `CCCC1([C@@H](O)C/C=C/[C@H]2[C@H](O)CC(=O)[C@@H]2CCCCCCC(=O)O)CCC1`, the fold change under setting [1] is 0.95 (inactive) and the fold change under setting [2] amounted to 1.46. Besides, the cell count is, setting by setting: under setting [3], 5970; under setting [4], 6280.

Take `CCCCCCCC/C=C\CCCCCCCC(=O)N[C@@H](CO)C(=O)O`: the fold change was 1.01 (inactive) under setting [1] and 1.73 under setting [2]. Moreover, the cell count reads like this: under setting [3], 5230; under setting [4], 5180.

`O=C(O)CCC/C=C\C[C@@H]1[C@@H](CC[C@@H](O)CCc2ccccc2)[C@H](O)C[C@@H]1O`: the fold change reads like this: under setting [1], 0.863 (inactive); under setting [2], 1.41. The cell count runs as follows: under setting [3], 5880; under setting [4], 6810.

On to `CCCCCCC[C@H](O)/C=C/[C@H]1[C@H](O)CC(=O)[C@@H]1C/C=C\CCCC(=O)O`, for which the fold change is 0.933 (inactive) under setting [1] and 1.19 under setting [2]. For the same compound, the cell count runs as follows: under setting [3], 5790; under setting [4], 6200.

For the compound `CCCCC/C=C\C/C=C\C/C=C\CCCCCCC(=O)OCC`, the fold change was 1.05 (inactive) under setting [1] and 0.794 under setting [2]. Besides, the cell count came to 6480 under setting [3] and 6160 under setting [4].

Consider `CC(C)=CCC/C(C)=C/CC/C(C)=C/CC[C@]1(C)CCc2cc(O)c(C)c(C)c2O1`, for which the fold change under setting [1] is 0.98 (inactive) and the fold change under setting [2] worked out at 0.749. In addition, the cell count amounted to 5370 under setting [3] and 5480 under setting [4].

As for `CCCCC[C@H](O)/C=C/[C@H]1[C@H](O)CC(=O)[C@H]1C/C=C\CCCC(=O)OC(C)C`, the fold change reads like this: under setting [1], 0.953 (inactive); under setting [2], 1.45. In addition, the cell count is, setting by setting: under setting [3], 5550; under setting [4], 5820.

Take `COC(=O)CCCCCC[C@@H]1[C@@H](CC[C@@H](O)CSc2ccccc2F)[C@H](O)C[C@@H]1O`: the fold change runs as follows: under setting [1], 0.962 (inactive); under setting [2], 2.89. Besides, the cell count runs as follows: under setting [3], 5920; under setting [4], 6150.

Regarding `CC(C)CCCCCCC/C=C/C(=O)O`, the fold change reads like this: under setting [1], 0.859 (inactive); under setting [2], 0.582. Also, the cell count under setting [3] stood at 5080 and the cell count under setting [4] was 5910.

Regarding `CCCCCCOC(=O)[C@@]1(O)CC2OC1(C)n1c3ccccc3c3c4c(c5c6ccccc6n2c5c31)C(=O)NC4` (stereo partly specified), the fold change is, setting by setting: under setting [1], 0.758 (inactive); under setting [2], 1.42. Moreover, the cell count under setting [3] was 4880 and the cell count under setting [4] stood at 6430.

For the compound `O=C(NCc1ccncc1)C12CC3CC(C1)CC(c1ccc(Cl)cc1)(C3)C2`, the fold change is, setting by setting: under setting [1], 0.915 (inactive); under setting [2], 1.12. The cell count under setting [3] was determined as 4010 and the cell count under setting [4] is 4380.

Turning to `CCCC[C@H](C)C[C@H](O)/C=C/[C@H]1[C@H](O)CC(=O)[C@@H]1CCCCC(CC(=O)O)OC` (stereo partly specified), the fold change was 0.949 (inactive) under setting [1] and 0.824 under setting [2]. The cell count reads like this: under setting [3], 5200; under setting [4], 5480.

For the compound `CC(=O)OCC(=O)[C@@]12N=C(C)O[C@@H]1CC1C3CCC4=CC(=O)C=C[C@]4(C)C3[C@@H](O)C[C@@]12C` (stereo partly specified), the fold change is 0.915 (inactive) under setting [1] and 0.993 under setting [2]. In addition, the cell count by setting is: under setting [3], 6330; under setting [4], 6910.

Turning to `COc1ccc2cc(CC(=O)O)ccc2c1`, the fold change is 0.964 (inactive) under setting [1] and 1.2 under setting [2]. The cell count is, setting by setting: under setting [3], 5630; under setting [4], 5840.

For `CN(C)c1ccc(C(=O)NCCCCCC(=O)NO)cc1`, the fold change by setting is: under setting [1], 0.991 (inactive); under setting [2], 1.29. The cell count under setting [3] was 5550 and the cell count under setting [4] amounted to 5600.

Turning to `CCCCCCCCCCCCCCCC(=O)OC[C@H](COP(=O)([O-])OCC[N+](C)(C)C)OC(=O)CCCCCCCC(=O)/C=C/C(=O)O`, the fold change is 0.943 (inactive) under setting [1] and 0.858 under setting [2]. Further, the cell count was 5750 under setting [3] and 6100 under setting [4].

Take `CCCCC[C@H](O)/C=C/[C@@H]1[C@H]2C[C@H](CCCCC(=O)O)O[C@H]2C[C@H]1O`: the fold change is 0.999 (inactive) under setting [1] and 1.41 under setting [2]. The cell count by setting is: under setting [3], 6310; under setting [4], 6310.

Take `CCOC(=O)c1c(Cc2cccc(Cl)c2)[nH]c2c1cc(O)c1ccccc12`: the fold change runs as follows: under setting [1], 0.954 (inactive); under setting [2], 1.94. The cell count reads like this: under setting [3], 4980; under setting [4], 5220.

As for `CCN(CC)c1ccc(C2=C(Cl)C(=O)c3ncccc3C2=O)cc1`, the fold change is 1.01 (inactive) under setting [1] and 1.74 under setting [2]. Besides, the cell count came to 4440 under setting [3] and 4390 under setting [4].

As to `COc1ccc(/C=C/C(=O)CC(=O)/C=C/c2cccc(O)c2OC)cc1O`, the fold change is 0.925 (inactive) under setting [1] and 1.39 under setting [2]. Further, the cell count was 3510 under setting [3] and 3790 under setting [4].

In the case of `CCCCC[C@H](O)/C=C/[C@H]1[C@H](O)CC(=O)[C@@H]1CCCCCCCCC(=O)O`, the fold change was 0.947 (inactive) under setting [1] and 1.98 under setting [2]. Besides, the cell count turned out to be 5400 under setting [3] and 5700 under setting [4].

For `C[C@H](CCCO)[C@H]1CC[C@H]2[C@@H]3[C@H](O)C[C@H]4C[C@H](O)CC[C@]4(C)[C@H]3C[C@H](O)[C@]12C`, the fold change runs as follows: under setting [1], 0.949 (inactive); under setting [2], 1.07. The cell count is, setting by setting: under setting [3], 5800; under setting [4], 6110.

As for `CCCCCCCCCCCCCCCC(=O)SCCOP(=O)([O-])OCC[N+](C)(C)C`, the fold change runs as follows: under setting [1], 1.04 (inactive); under setting [2], 0.949. Also, the cell count is, setting by setting: under setting [3], 6100; under setting [4], 5890.

On to `O=P(O)(O)O[C@H]1[C@@H](O)[C@H](O)[C@@H](OP(=O)(O)O)[C@H](OP(=O)(O)O)[C@H]1O`, for which the fold change under setting [1] was 0.877 (inactive) and the fold change under setting [2] is 1.8. In addition, the cell count reads like this: under setting [3], 5820; under setting [4], 6630.

Turning to `CCCCC[C@](C)(O)/C=C/[C@H]1C(=O)C[C@H](O)[C@@H]1C/C=C\CCCC(=O)O`, the fold change under setting [1] is 1.01 (inactive) and the fold change under setting [2] stood at 0.91. In addition, the cell count came to 5200 under setting [3] and 5160 under setting [4].

Regarding `CCCCC[C@H](O)/C=C/[C@H]1C2COC(C2)[C@@H]1C/C=C\CCCC(=O)O` (stereo partly specified), the fold change reads like this: under setting [1], 0.904 (inactive); under setting [2], 0.954. Moreover, the cell count is, setting by setting: under setting [3], 5380; under setting [4], 5950.

Regarding `FC(F)(F)c1ccc(/C=C/c2cc(Cl)cc(Cl)c2)cc1`, the fold change reads like this: under setting [1], 1.01 (inactive); under setting [2], 0.839. Also, the cell count is 5620 under setting [3] and 5570 under setting [4].
